Bioassay records deposited in PubChem by National Center for Advancing Translational Sciences (NCATS).
HT1080 IDH1KD tx: qHTS for induction of synthetic lethality in tumor cells producing 2HG: qHTS for the HT-1080-IDH1KD cell line. HT-1080 IDH1 knockdown viability, ATP luminescence, 48 h. Potency, µM (top dose mostly 46.1 µM), for the others: at the top dose activity, negative = toxicity, actives largely listed as cytotoxic. actives 2% (n = 360,000). AID 686971, 2013;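 further: potency means the concentration at half of the fitted maximal effect; 0% = DMSO wells and -100% = cell-free medium wells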
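Using the IDH1-knockdown HT-1080 line run in the same batch and compound series as the NT line, viability after 48 h at 37 °C was determined by CellTiter-Glo luminescence and expressed as % activity.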
IL1B secr inh: qHTS for Inhibitors of Inflammasome Signaling: IL-1-beta AlphaLISA Primary Screen; THP-1 LPS/ATP IL-1B secretion, AlphaLISA, 16 h; hits give low values; activity change, % at 57.5 µM; actives 4.7% (n = 360,000); AID 743279, 2014; in the data active means activity change below about -50%; inconclusive means mostly about -30% to -49%
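Secreted IL-1B measured by AlphaLISA bead assay after 16 h compound exposure of THP-1 cells; compounds (final up to 57.5 uM) added 1 h before LPS (250 ng/mL) and ATP (1.25 mM) stimulation; lower signal means less secretion.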
DT40 TDP1 no CPT: qHTS for Inhibitors of human tyrosyl-DNA phosphodiesterase 1 (TDP1): qHTS in cells in absence of CPT | DT40 Tdp1-/- hTDP1 cells, no CPT, ATP luminescence, 48 h | Potency, µM (highest dose often 46.2 µM), without a hit: at the top dose activity change, negative = growth inhibition, most hits filed as inhibitors | actives 15% (n = 420,000) | AID 686978, 2013; further: potency means the concentration at half of the fitted maximal effect; nearly all actives have a fitted effect of over 55% in size
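Luminescent ATP content (CellTiter-Glo) served as the growth readout. Knockout chicken DT40 cells expressing human TDP1 were exposed to compounds without camptothecin for a minimum 48 hr at 37 °C.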
ELG1 repair inh: qHTS screen for small molecules that inhibit ELG1-dependent DNA repair in human embryonic kidney (HEK293T) cells expressing luciferase-tagged ELG1; actives 2.3% (n = 330,000); Potency, µM (titrated, usually from 46.1 µM), without a hit: at the highest dose activity change, negative = inhibition, usual class: inhibitors; HEK293T ELG1-luciferase reporter, luminescence, 16 h; DNA damage induced by 5-fluorouridine; further: potency means the concentration at half of the fitted maximal effect; nearly all actives have a fitted effect of over 55% in size
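Luminescence from the luciferase reporter, measured 30 min after ONE-Glo reagent at room temperature, was the read-out. Beforehand, 2,000 cells per well were exposed for 16 hr at 37 °C to 5-fluorouridine together with compound or vehicle.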
TDP1 cell CPT: qHTS for Inhibitors of human tyrosyl-DNA phosphodiesterase 1 (TDP1): qHTS in cells in presence of CPT | Potency, µM (doses to about 46.2 µM), for the others: at the top dose activity change, negative = growth inhibition, hits mostly inhibitors | actives 12% (n = 420,000) | chicken DT40 Tdp1-/-;hTDP1 cells + 20 nM CPT, ATP luminescence, 48 h | AID 686979, 2013; further: potency means the concentration at half of the fitted maximal effect; nearly all actives have a fitted effect of over 55% in size
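Cell growth measured by CellTiter-Glo luminescence after a minimum 48 h, 37 C compound exposure with 20 nM CPT in Tdp1-knockout DT40 cells stably expressing hTDP1, seeded 400/well; qHTS titration format.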
HT1080-NT tox: qHTS for induction of synthetic lethality in tumor cells producing 2HG: qHTS for the HT-1080-NT fibrosarcoma cell line; Potency, µM (titrated, usually from 46.1 µM), for inactives: at the top dose activity, negative = less viability, actives largely listed as cytotoxic; AID 686970, 2013; HT-1080-NT fibrosarcoma viability, CellTiter-Glo ATP luminescence, 48 h; actives 1.6% (n = 360,000);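 further: NT is the 2HG producing partner of a matched IDH1 knockdown line; potency means the concentration at half of the fitted maximal effect; 0% = DMSO-treated cells and -100% = media-only wells without cells; nearly all actives have a fitted effect of over 55% in size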
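HT-1080-NT; 750 cells/well; 5% FBS RPMI; 48 h compound, 37 degrees C; CellTiter-Glo luminescence; curve fitting and curve-class assignment.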
* hit, by the source's call; ? = inconclusive; . = no result given; ! = a repeat was not active; [ ] = another dose, or the depositor's remark. A selection: hits, their analogues and other compounds. The true share with any hit is near 19%. Unless noted, the call rests on the fitted dose curve; in most records, active means well fitted curve in the direction sought with a large enough effect; inconclusive means small, poorly fitted or top-dose-only effect, or another doubt; inactive means no such curve, though single readings can be large; an effect the other way counts as inactive or inconclusive. Unless noted, on the % scale 0 is the no-effect control and ±100 the full control effect.

SMILES	HT1080 IDH1KD tx	IL1B secr inh	DT40 TDP1 no CPT	ELG1 repair inh	TDP1 cell CPT	HT1080-NT tox
COc1ccc(NC(=O)C2(C)Cc3c(-c4ccc(N(C)C)cc4)ccnc3O2)cc1OC (centres undefined)	-9%	18	?	.	?	2%
C=C1C(O)[C@@H]2O[C@]3(CC[C@H](/C=C/C(C)[C@@H]4CC(C)=CC5(O[C@H](C[C@@](C)(O)C(=O)O)CCC5O)O4)O3)CC[C@H]2O[C@@H]1C(O)CC(C)[C@H]1OC2(CCCCO2)CCC1C (some centres undefined)	0.0082µM*	?	0.15µM*	0.052µM*	0.16µM*	?
COc1ccc(S(=O)(=O)Nc2ccccc2OC)cc1N=Nc1c(O)[nH]c(=S)[nH]c1=O	12µM*	0	?	-12%	?	15µM*
COc1ccccc1N1CCN(CCc2c[nH]c3cc4c(cc23)OCO4)CC1	?	?	18µM*	.	23µM*	-9%
Cc1cccc(-n2c(O)c(/C=C/C=Nc3ccccc3)c(=O)[nH]c2=O)c1	11%	0	?	2%	-15%	9%
COc1cc2c3cc1Oc1cc(ccc1O)C[C@@H]1c4c(cc(OC)c(O)c4Oc4ccc(cc4)C[C@H]3N(C)CC2)CCN1C	8%	18	4.6µM*	-8%	4.1µM*	11%
CCOc1ccc(NC(=O)c2c(C)nn(Cc3ccccc3)c2Cl)cc1	-11%	10	-4%	-2%	0%	-11%
O=C(COC(=O)Cc1ccccc1)NNC(=O)c1ccc([N+](=O)[O-])cc1	-5%	10	12%	18%	-13%	-8%
CSc1nn(-c2ccc(C(=O)OCC(=O)NC(=O)NC(C)C)cc2)c(=S)s1	4%	-13	?	?	-21%	2%
CCN(CC)C(=O)c1ccc2c(c1)C1C(Cl)C(Sc3ccccc3[N+](=O)[O-])CC1C(C(=O)O)N2 (centres undefined)	-14%	?	21µM*	-27%	?	-16%
C[C@@H]1CN([C@@H](C)CO)C(=O)c2c(c3ccccc3n2C)-c2ccccc2CO[C@H]1CN(C)S(=O)(=O)c1ccc(C#N)cc1	-28%	-21	?	.	5%	-15%
CCOC(=O)C1=C(c2ccccc2)N=c2s/c(=C\c3ccc(O)cc3)c(=O)n2C1c1cccs1 (centres undefined)	?	-78*	16µM*	?	12µM*	?
CC(=O)OC1CC(OC2C(O)CC(OC3C(O)CC(OC4CCC5(C)C(CCC6C5CCC5(C)C(C7=CC(=O)OC7)C(O)CC65O)C4)OC3C)OC2C)OC(C)C1OC1OC(CO)C(O)C(O)C1O (centres undefined)	1.3µM*	-80*	1.8µM*	.	1.5µM*	0.65µM*
O=C1C(Cl)=C(Cl)C(=O)C(Cl)=C1Cl	.	.	2.9µM*	.	4.6µM*	.
Cc1ccc(C(O)P(=O)(Oc2ccccc2)Oc2ccccc2)cc1 (centres undefined)	1%	-24	-9%	8%	0%	0%
O=C1/C(=C/c2ccccc2Cl)N2CCC1CC2	0%	-14	1%	?	?	-6%
COc1ccc(-c2nc(CSCC(=O)N3CCN(c4ccc(F)cc4)CC3)c(C)o2)cc1	.	.	8.2µM*	.	13µM*	.
O=C1NCN(c2ccccc2)C12CCN(C(c1ccccc1)c1nnnn1-c1ccc3c(c1)OCCO3)CC2 (centres undefined)	?	0	?	.	?	?
O=C1c2ccccc2S(=O)(=O)c2cc(C(=O)N3CCN(c4c(Cl)cncc4Cl)CC3)ccc21	-10%	0	15µM*	.	?	2%
Cc1ccc(C(=O)CN2CCOCC2)cc1	.	.	-1%	.	-2%	.
COc1ccccc1-c1nn2c(=O)cc(CN3CCN(C(=O)COc4ccccc4Cl)CC3)nc2s1	.	.	21µM*	.	?	.
Oc1cc[c]([Hg][Cl])cc1	.	.	0.27µM*	.	0.3µM*	.
ClCCN1CCN(c2ccnc3cc(Cl)ccc23)CC1	-9%	-50*	15µM*	7%	13µM*	-9%
O=[N+]([O-])c1ccc(C2[C@H]3C(c4ccccc4)=NC4(CCCCC4)N23)cc1 (some centres undefined)	-7%	1	-20%	-23%	?	3%
CCCC(CCC)C(=O)OC[N+](C)(C)CCOC(=O)C(O)(c1ccccc1)C1CCCC1 (centres undefined)	1%	?	12µM*	4%	?	4%
SMILES	HT1080 IDH1KD tx	IL1B secr inh	DT40 TDP1 no CPT	ELG1 repair inh	TDP1 cell CPT	HT1080-NT tox
O=C(NCC1=C(c2ccc3ccccc3c2)C[C@@H]2CC[C@H]1N2Cc1ccco1)c1ccc([N+](=O)[O-])cc1	?	-71*	16µM*	.	?	-20%
Cc1ccc(-c2nnc(Nc3ccc(Br)cc3)c3ccccc23)cc1S(=O)(=O)NCc1nc2ccccc2[nH]1	.	.	23µM*	.	?	.
CC(C)(C)c1cc(O)ccc1O	.	.	1.2µM*	.	1.7µM*	.
CC(=O)OO	.	.	-9%	.	-23%	.
CCOC(=O)[C@@]12C(=O)C(=O)N[C@]1(c1ccccc1)C1OCCCC12 (some centres undefined)	-1%	13	-9%	8%	-7%	1%
O=C(NCc1cccnc1)c1ccc(COc2ccc3c(c2)CCC3)o1	?	-22	?	?	18µM*	?
COc1ccc(Cn2c(O)c(C=Nc3c(C)n(C)n(-c4ccccc4)c3=O)c(=O)[nH]c2=O)cc1	3%	5	-1%	-16%	?	2%
CCn1ccnc1CN1CCCC(C(=O)c2cc(C)c(OC)c(C)c2)C1 (centres undefined)	0%	-10	21µM*	?	?	0%
COc1ccc(-c2noc(=O)n2Cc2cc(C)ccc2C)cc1	?	30	23µM*	?	?	?
O=C1NC(=O)N(c2ccccc2)C(=O)/C1=C\C=C\c1ccccc1	5.2µM*	-98*	2.6µM*	?	2.1µM*	?
CC(=O)OCC12CC(OC(=O)CC(C)C)C(C)=CC1OC1C(O)C(OC(C)=O)C2(C)C12CO2 (centres undefined)	.	-83*	0.023µM*	.	0.023µM*	0.26µM*
